Inconclusive results are not listed. Calls of active or inactive are those of the source. Calls come from the whole dose curve; as a rule, active = well fitted inhibition curve with a large enough effect; inconclusive = small, poorly fitted or top-dose-only effect; inactive = flat fitted curve, though single readings scatter.
Biological target: Glutathione peroxidase 1 (Homo sapiens) (UniProt P07203)
Experiment: Primary qHTS Assay for Inhibitors of Recombinant Selenoprotein Glutathione Peroxidase 1 (GPX1) (AID 1845191); note: nearly all actives have a fitted effect of over 65% in size
Settings: recombinant GPX1, GR-coupled NADPH fluorescence, 15 min; series mostly up to 48.8 µM; activity, negative = inhibition: at the top concentration
Text: Assay Provider: Elias S.J. Arner MD PhD.
Department of Medical Biochemistry and Biophysics
Karolinska Institutet, Solna, Stockholm, Sweden
Selenoprotein glutathione peroxidases (GPX), like the ubiquitously expressed GPX1 and the ferroptosis modulator GPX4, enact their antioxidant activities by reducing hydroperoxides using glutathione. […] GPX1 and GPX4 inhibitors have thus shown promise as anti-cancer agents. Existing inhibitors are often promiscuous, or modulate GPX activity only indirectly, so novel direct inhibitors identified through screening against GPX1 and GPX4 could be valuable. Here, we developed optimized glutathione reductase (GR)-coupled GPX assays for the biochemical high-throughput screen (HTS) of almost 12,000 compounds with known mechanisms of action. Initial hits were triaged using a GR counter-screen, assessed for isoform specificity using a separate GPX2 assay, and were assessed for general selenocysteine-targeting activity using a thioredoxin reductase (TXNRD1) assay. With this suite of assays, we identified novel GPX1/GPX2- and GPX4-specific inhibitors and can here present a validated pipeline for future discovery research for selenoprotein-targeting agents.
SEQUENCE No. (e.g., 1, 2, 3, etc.); […] (e.g., Cells, Incubation, Reagent, etc.); VALUE; DESCRIPTION.
1; Reagent 1; 3 uL; GPx1 enzyme or no enzyme control in 1536-well, black, solid Greiner assay plate.
2; Compound; 25 nL; Kalypsis pin tool (Wako USA) equipped with a 1536-well pin head.
3; Incubation; 30 min; room temperature.
4; Reagent 2; 1 uL; 10 nM GPX1, 1 mM GSH, 0.5 mM CHP, 0.5 mM NADPH, 100 nM GR, 0.01% BSA substrate
5; Detection; Fluorescence; ViewLux microplate reader, excitation 340 nm and emission 450 nm.
6; Incubation; 15 min; room temperature.
7; Detection; Fluorescence; ViewLux microplate reader, excitation 340 nm and emission 450 nm.
NOTES (numbers refer to Sequence numbers above)
1. 3 uL of 16.66 nM GPX1 and 0.016% BSA in assay buffer (50 mM Tris-HCl, 2 mM EDTA (pH 7.5), 150 mM NaCl) was added to columns 3-48 of 1536-well assay plates using a BioRAPTR Flying Reagent Dispenser (Let's Go Robotics (LGR), Carlsbad, CA). A no-enzyme control (0.01% BSA in TES assay buffer) was added to columns 1-2.
2. 25 nL of test compounds and DMSO controls were added to each well with a pin tool (Kalypsys).
3. The assay plates were incubated for 30 minutes at room temperature.
4. 1 uL of master mix (500 nM glutathione reductase (GR), 5 mM reduced glutathione (GSH), 2.5 mM NADPH in assay buffer) was added. 1 uL of cumene hydroperoxide (CHP) ([2.5 mM] in 50% EtOH) was then added within 5 minutes to initiate the reaction. Final concentrations were: 10 nM GPX1, 1 mM GSH, 0.5 mM CHP, 0.5 mM NADPH, 100 nM GR, 0.01% BSA.
5. Initial fluorescence readout (t=0) at 340/450 nm was measured using a ViewLux multimodal detector (PerkinElmer, Waltham, MA).
7. Endpoint fluorescence readout (t=15) at 340/450 nm was measured 15 min after room temperature incubation.
Potency is the fitted concentration of half-maximal effect.

Chain of Glutathione peroxidase 1 (Homo sapiens) (P07203 whole entry, looked up): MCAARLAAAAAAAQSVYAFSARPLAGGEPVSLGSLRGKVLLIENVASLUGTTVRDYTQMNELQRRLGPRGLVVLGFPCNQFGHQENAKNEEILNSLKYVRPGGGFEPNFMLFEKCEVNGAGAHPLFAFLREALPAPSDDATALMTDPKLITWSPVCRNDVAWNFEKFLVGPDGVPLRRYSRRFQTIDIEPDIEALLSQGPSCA

Structure (SMILES) | activity, negative = inhibition | outcome | Potency
CCCCCCCCN=C(N)NC(N)=NCc1ccc(Cl)c(Cl)c1 | -15.1% (inactive) | – | –
CC(C)n1cnc2c(NCc3ccccc3)nc(NCCCO)nc21 | – | inactive | –
Cc1cc(Nc2cccc(Cl)c2)nc2ccc(NC(=O)Cc3cccc(C(F)(F)F)c3)cc12 | – | inactive | –
CC(=O)O[C@]1(C(C)=O)CC[C@H]2[C@@H]3C=C(C)C4=CC(=O)CC[C@@H]4[C@H]3CC[C@@]21C | -11.4% (inactive) | – | –
O=C(N[C@H]1CCS[C@H]2CCC[C@@H](C(=O)O)N2C1=O)[C@@H](S)Cc1ccccc1 | – | – | 10.1 µM (active)
CN[C@@H]1[C@H](O[C@H]2[C@H](O[C@@H]3[C@@H](O)[C@H](O)[C@@H](N=C(N)N)[C@H](O)[C@H]3NC(=N)N)O[C@@H](C)[C@]2(O)CO)O[C@@H](CO)[C@H](O)[C@H]1O | – | inactive | –
O=C1CCc2ccccc2O1 | – | inactive | –
COc1ccc(C2CC(=O)c3cc(-c4nc(-c5cccc([N+](=O)[O-])c5)cs4)c(=O)n(-c4ccccc4N)c3C2)cc1 (stereo not given) | – | inactive | –
CC(=O)OC[C@H]1O[C@@H](n2cnc(N)nc2=O)[C@H](OC(C)=O)[C@@H]1OC(C)=O | – | inactive | –
CCCCCCCCCCCCCCCC(=O)OCC(O)C1OC(=O)C(O)=C1O (stereo not given) | – | inactive | –
C[C@@H]1[C@H](C)CC[C@]2(C(=O)O[C@@H]3O[C@@H](CO[C@@H]4O[C@@H](CO)[C@@H](O[C@@H]5O[C@@H](C)[C@@H](O)[C@@H](O)[C@H]5O)[C@@H](O)[C@H]4O)[C@@H](O)[C@@H](O)[C@H]3O)CC[C@]3(C)C(=CC[C@H]4[C@@]5(C)C[C@@H](O)[C@@H](O)[C@](C)(CO)[C@@H]5CC[C@@]43C)[C@H]12 | 0.101% [at 15.3 µM] (inactive) | – | –
CCCC1CC(C(=O)NC(C(C)Cl)C2OC(SC)C(OP(=O)(O)O)C(O)C2O)N(C)C1 (stereo not given) | 1.35% [at 27.7 µM] (inactive) | – | –
CCN(CC)CCS(=O)(=O)[C@@H]1CCN2C(=O)c3coc(n3)CC(=O)C[C@H](O)/C=C(C)/C=C/CNC(=O)/C=C/[C@@H](C)[C@@H](C(C)C)OC(=O)[C@@H]12 | -27% (inactive) | – | –
Nc1cccc(-c2csc(NC(=O)CCCCCCC(=O)NO)n2)c1 | -13.9% (inactive) | – | –
CC(C)C[C@H](NC(=O)[C@@H](Cc1c[nH]c2ccccc12)NC(=O)[C@H](Cc1ccc(O)cc1)NC(=O)[C@H](CO)NC(=O)[C@H](Cc1c[nH]c2ccccc12)NC(=O)[C@H](Cc1cnc[nH]1)NC(=O)[C@@H]1CCC(=O)N1)C(=O)N[C@@H](CCCN=C(N)N)C(=O)N1CCC[C@H]1C(=O)NCC(N)=O | – | inactive [at 27.7 µM] | –
CCN1/C(=C/C=C/C=C/c2sc3ccccc3[n+]2CC)Sc2ccccc21 | – | – | 1.43 µM (active)
COc1ccc(CNc2nc(N3CCC[C@H]3CO)ncc2C(=O)NCc2ncccn2)cc1Cl | – | inactive | –
CC(=O)c1cc2cccc(OCC(O)CNC(C)C)c2o1 (stereo not given) | – | inactive | –
CC(C)=CCC[C@](C)(OC1OC(COC2OCC(O)C(O)C2O)C(O)C(O)C1O)[C@H]1CC[C@]2(C)[C@@H]1[C@H](O)C[C@@H]1[C@@]3(C)CC[C@H](OC4OC(CO)C(O)C(O)C4OC4OC(CO)C(O)C(O)C4O)C(C)(C)[C@@H]3CC[C@]12C (stereo not given in full) | -8.59% [at 27.7 µM] (inactive) | – | –
CC(C)OC(=O)[C@H](C)N[P@@](=O)(OC[C@H]1O[C@@H](n2ccc(=O)[nH]c2=O)[C@](C)(F)[C@@H]1O)Oc1ccccc1 | -7.27% (inactive) | – | –

Structure (SMILES) | activity, negative = inhibition | outcome | Potency
COC(=O)N[C@H](C(=O)N1CC2(CC2)C[C@H]1c1ncc(-c2ccc3c(c2)C(F)(F)c2cc(-c4ccc5nc([C@@H]6[C@H]7CC[C@H](C7)N6C(=O)[C@@H](NC(=O)OC)C(C)C)[nH]c5c4)ccc2-3)[nH]1)C(C)C | – | – | inactive
Cc1ccc(Nc2ncc(C(=O)N3CCN(c4ccc(F)cc4)CC3)c3ccccc23)cc1Cl | -12.7% (inactive) | – | –
N#Cc1c(N2C[C@@H]3NCCO[C@H]3C2)c(F)cc2c(=O)c(C(=O)O)cn(C3CC3)c12 | -17.1% (inactive) | – | –
CN(CC(O)CO)C(=O)c1c(I)c(NC(=O)C(CO)CO)c(I)c(C(=O)N(C)CC(O)CO)c1I (stereo not given) | – | inactive | –
CCC[C@@H]1C[C@@H](C(=O)N[C@@H](C2O[C@H](SC)[C@H](O)[C@@H](O)[C@H]2O)[C@H](C)Cl)N(C)C1 (stereo not given in full) | -18.6% (inactive) | – | –
CC(C)(CO)C(O)C(=O)NCCCC(=O)O (stereo not given) | -11.7% (inactive) | – | –
O=C(c1cccc(Br)c1)N1CCC(N2CCCC2)CC1 | -9.02% (inactive) | – | –
O=c1c2c(c1=O)N(CCP(=O)(O)O)CCCN2 | – | inactive [at 98.3 µM] | –
CCCCCCCCCC(=O)OCCN1CCN(CCCN2c3ccccc3Sc3ccc(C(F)(F)F)cc32)CC1 | – | inactive | –
CNC(=O)c1ccccc1Oc1nc(Nc2cc(OC)c(OC)c(OC)c2)ncc1Br | 1.56% (inactive) | – | –
Cn1c(=O)cc(N2CCC[C@@H](N)C2)n(Cc2cc(F)ccc2C#N)c1=O | -8.65% (inactive) | – | –
C[C@H](CCC(=O)O)[C@H]1CC[C@H]2[C@@H]3CC[C@@H]4C[C@H](O)CC[C@]4(C)[C@@H]3C[C@H](O)[C@]12C | -27.6% (inactive) | – | –
Cc1ccccc1Sc1ccc(/C=C2\SC(=S)NC2=O)cc1[N+](=O)[O-] | -28.1% (inactive) | – | –
CN[C@@H]1[C@@H](O[C@H]2O[C@H](CO)[C@@H](N)[C@H](O)[C@H]2O)O[C@H]2C[C@@H](N)[C@H](O[C@H]3[C@H](O)[C@@H](O)[C@H](N)C[C@@H]3N)O[C@@H]2[C@@H]1O | -12.9% (inactive) | – | –
O=[N+]([O-])c1cc(S(=O)(=O)Nc2ccc(O)c3ccccc23)ccc1Cl | -22.7% (inactive) | – | –
OC(c1ccccc1)(c1ccccc1)C12CC[N+](CCOCc3ccccc3)(CC1)CC2 | -2.29% (inactive) | – | –
O=NCc1ccc([N+](=O)[O-])o1 | -14.5% (inactive) | – | –
N#Cc1ccc(-c2csc(NN=C3CCCC3)n2)cc1 | -16.3% (inactive) | – | –
CC1(COc2ccc(N3CCC(Oc4ccc(OC(F)(F)F)cc4)CC3)cc2)Cn2cc([N+](=O)[O-])nc2O1 (stereo not given) | -11.5% (inactive) | – | –
CC(=O)OC1CC(OC2C(O)CC(OC3C(O)CC(OC4CCC5(C)C(CCC6C5CCC5(C)C(C7=CC(=O)OC7)CCC65O)C4)OC3C)OC2C)OC(C)C1O (stereo not given) | -8.69% (inactive) | – | –
